# Results reported in PubChem BioAssay (NCATS).
# Values without a mark were called inactive. Calls follow the shape of the dose curve; as a rule, active = well fitted curve in the direction sought with a large enough effect; inconclusive = small, poorly fitted or top-dose-only effect, or effect the other way, or another doubt; inactive = no such curve, though single readings can be large or run the other way.
# Assay: qHTS of Nrf2 Activators: LOPAC Validation (AID 624149); also: 0% is about no effect
# Settings: Nrf2/ARE reporter cell assay; series mostly up to 46.1 µM; activation: at the top concentration
# How it was run: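 Luciferase signal from ARE activation, read with Steady-Glo after 30 min at room temperature. Compounds were pin-transferred onto AREc32_Fluc cells (1000/well, OPTI-MEM/5% FBS, seeded overnight) and left 24 hr at 37 deg C.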
row,SMILES,activation
1,CCOC(=O)N1CCC(=C2c3ccc(Cl)cc3CCc3cccnc32)CC1,-2.26%
2,O=c1n(CCCN2CCN(c3cccc(Cl)c3)CC2)nc2ccccn12,0.864%
3,CCN(CC)CCCC(C)Nc1ccnc2cc(Cl)ccc12 (stereo unspecified),-1.75%
4,NCCCC(N)(C(=O)O)C(F)F (stereo unspecified),1.13%
5,Cc1ccc(N(CC2=NCCN2)c2cccc(O)c2)cc1,-1.86%
6,CC(C[N+](C)(C)C)OC(N)=O (stereo unspecified),-0.0534%
7,O=C(O)COCCN1CCN(C(c2ccccc2)c2ccc(Cl)cc2)CC1 (stereo unspecified),-1.98%
8,CCCCNc1cc(C(=O)O)cc(S(N)(=O)=O)c1Oc1ccccc1,0.329%
9,O=c1[nH]cnc2[nH]ncc12,-2.12%
10,Nc1ccc(S(=O)(=O)Nc2ccnn2-c2ccccc2)cc1,-1.99%
11,NNCCc1ccccc1,-0.88%
12,CC(C)NCC(O)COc1ccc(COCCOC(C)C)cc1 (stereo unspecified),-1.32%
13,N[C@@H]1CONC1=O,-2.69%
14,OC(CN1CCC(Cc2ccc(F)cc2)CC1)c1ccc(Cl)cc1 (stereo unspecified),-1.34%
15,Cc1cnc(NC(=O)C2=C(O)c3ccccc3S(=O)(=O)N2C)s1,-1.46%
16,NC(N)=NC(=O)c1nc(Cl)c(N)nc1N,0.402%
17,NC[C@H](O)c1ccc(O)c(O)c1,-1.08%
18,c1ccc([C@H]2CN3CCSC3=N2)cc1,-1.99%

row,SMILES,activation
1,CC(C)C[C@H](NC(=O)[C@@H](O)[C@H](N)Cc1ccccc1)C(=O)O,-0.867%
2,Clc1cccc(Cl)c1NC1=NCCN1,-0.847%
3,Cc1cn[nH]c1,-1.14%
4,C[C@]12CCC(=O)C=C1CC[C@@H]1[C@@H]2[C@@H](O)C[C@@]2(C)[C@H]1CC[C@]2(O)C(=O)CO,-1.12%
5,NCCc1ccc(O)c(O)c1,1.16%
6,CCn1cc(C(=O)O)c(=O)c2cc(F)c(N3CCNC(C)C3)c(F)c21 (stereo unspecified),0.946%
7,O=C(Nc1nc2ccccc2n1CCN1CCOCC1)c1cccc([N+](=O)[O-])c1,11.4%
8,C1COC(NC(C2CC2)C2CC2)=N1,7%
9,O=NN(CCCl)C(=O)NCCCl,-0.944%
10,Cc1oncc1C(=O)Nc1ccc(C(F)(F)F)cc1,-0.786%
11,N=c1nc(N2CCCCC2)cc(N)n1O,-2.18%
12,CN1CCN(CCCN2c3ccccc3Sc3ccc(C(F)(F)F)cc32)CC1,1.44%
13,Nc1nc2c(ncn2COCCO)c(=O)[nH]1,-2.21%
14,CC(C)(Sc1ccc(CCN(CCCCC2CCCCC2)C(=O)NC2CCCCC2)cc1)C(=O)O,6.43%
15,CCOC(=O)C1=C[C@]2(CC)CCCN3CCc4c(n1c1ccccc41)[C@@H]32,-1.22%
16,OC(CCN1CCCCC1)(c1ccccc1)C1CC2C=CC1C2 (stereo unspecified),-2.22%
17,Oc1ccc(C2CNCCc3c2cc(O)c(O)c3Cl)cc1 (stereo unspecified),-1.63%
18,O=C1CCc2cc(OCCCCc3nnnn3C3CCCCC3)ccc2N1,-1.51%
